In all, about 63,000 compounds went through this assay and about 1,100 (1.7%) were called active. Cut-off read from the data, not from the text of the source: active = cytotoxicity above about 50%; inactive = the rest. Shown is part of a subset that was picked to be rich in actives. Entries with a potency or affinity are not part of this list.
Assay: cytotoxicity in HPDE-C7 cells, cell-based, fluorescence, HTS (AID 430);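 note: cells exposed to compound for 48 hours before viability readout; 0% = vehicle and 100% = reference cytotoxic drug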
Details: HPDE-C7 pancreatic duct cells viability, at 10 µM, active compounds read high
With `CCCc1nn(C)c2c1C(c1cccnc1)C(C#N)=C(N)O2` (stereo not given) the cytotoxicity was 3.9% (inactive). In the case of `Cc1csc(NC(=O)c2sc3nc(-c4cccs4)ccc3c2N)n1`, the cytotoxicity is reported as 60.5% (active). In the case of `Nc1c(C(=O)NC2CCCC2)sc2nc(-c3cccs3)ccc12`, the cytotoxicity is reported as 10.5% (inactive). In the case of `C=CCn1c(SCc2csc(C)n2)nc2scc(-c3ccc(C)o3)c2c1=O`, the cytotoxicity is reported as 86.5% (active). With `O=C(Nc1cc(C(F)(F)F)ccc1N1CCOCC1)c1cccnc1` the cytotoxicity was 4.3% (inactive). With `CSc1nc2ccc(S(=O)(=O)NC3CCCCC3)cc2s1` the cytotoxicity was 6.9% (inactive). In the case of `Cc1nnc2n1N=CC=C(c1ccccc1)S2`, the cytotoxicity is reported as 57.5% (active). With `COC(=O)CSc1nc(-c2cccs2)ccc1C#N` the cytotoxicity was 29.9% (inactive). For `O=C(CN1CCCCC1)Nc1ccccc1NC(=O)CN1CCCCC1`, the cytotoxicity was -13.4% (inactive). In the case of `Cc1cccc(-c2nnc(-c3ccc(N)cc3)o2)c1`, the cytotoxicity is reported as -2% (inactive). With `Cc1ccccc1-c1noc(-c2ccc(O)cc2)n1` the cytotoxicity was 52.8% (active). In the case of `Cc1cc(C(=O)Nc2nc3c(s2)CCCC3)cs1`, the cytotoxicity is reported as -5.9% (inactive). For `CCNc1ccc(C(=O)OCC)cc1NC(=O)c1cccc(N(C)C)c1`, the cytotoxicity was 54.6% (active). In the case of `CC(C)NC(=O)Cn1c(SCC(=O)N2CCCCCC2)nc2ccccc21`, the cytotoxicity is reported as -7.8% (inactive). In the case of `Cn1c(C(=O)Nc2ccc3c(c2)OCO3)cc2c(=O)n(C)c3ccccc3c21`, the cytotoxicity is reported as 18% (inactive). With `O=c1[nH]cnc2scc(-c3ccc(F)cc3)c12` the cytotoxicity was -4.9% (inactive). In the case of `Cc1cc(=O)[nH]c(SC/C=C/c2ccccc2)n1`, the cytotoxicity is reported as -13.4% (inactive). With `CC1=C(C(=O)NCc2ccccc2)C(c2ccc(C)o2)n2ncnc2N1` (stereo not given) the cytotoxicity was -15% (inactive). For `COc1ccc(NC(=O)C2CCCN2S(=O)(=O)c2cccc3cccnc23)c(OC)c1` (stereo not given), the cytotoxicity was 5.8% (inactive). In the case of `CCCCn1c(-c2nonc2NC(=O)c2ccccc2Cl)nc2ccccc21`, the cytotoxicity is reported as 69.4% (active). With `CSc1ccc(/C=N/n2nnnc2N)cc1` the cytotoxicity was -10.4% (inactive). In the case of `CCOC(=O)CSC1=C(C#N)C(c2ccc(Cl)cc2)CC(=O)N1` (stereo not given), the cytotoxicity is reported as -16% (inactive). With `CN(Cc1ccccc1)Cc1nc2c(c(=O)n(C)c(=O)n2C)n1Cc1ccc(F)cc1` the cytotoxicity was -29.4% (inactive). With `CCCc1nc(SCC(=O)N2CCN(c3ccccc3)CC2)c2c(=O)n(C)c(=O)n(C)c2n1` the cytotoxicity was 0% (inactive). In the case of `Cc1ccc2cc(CN(Cc3ccccc3)Cc3nnnn3C3CCCC3)c(=O)[nH]c2c1`, the cytotoxicity is reported as 53.3% (active). With `CC(C)NC(=O)c1cnc(N2CCN(c3ccccn3)CC2)c2ccccc12` the cytotoxicity was -9.4% (inactive). With `O=C(c1ccccc1F)N1CCN(c2cccc(C(F)(F)F)c2)CC1` the cytotoxicity was -5% (inactive). For `CN(CC(=O)Nc1ccc(C#N)cc1)Cc1ccc(Cl)cc1`, the cytotoxicity was 6.1% (inactive). With `COc1ccc(-c2[nH]ncc2-c2cnn(-c3ccccc3)c2)c(O)c1` the cytotoxicity was -0.4% (inactive). With `Cc1ccc(-n2ncc3c(=O)n(Cc4ccccn4)cnc32)cc1C` the cytotoxicity was 8.3% (inactive). With `CCCCOC(=O)C1Cc2ccccc2C(=O)O1` (stereo not given) the cytotoxicity was -4.8% (inactive). For `CCCN1Cc2cccc(C(N)=O)c2C1=O`, the cytotoxicity was -14.7% (inactive). For `COc1ccccc1S(=O)(=O)Cc1ccc(C(=O)NC(C)c2ccc3c(c2)OCCO3)o1` (stereo not given), the cytotoxicity was -4.2% (inactive). With `O/N=C(/Cc1ccccn1)c1ccccc1` the cytotoxicity was 2% (inactive). In the case of `CC1CN(c2nc3ccccc3nc2C(C#N)C(=O)OC2CCCCC2)CC(C)O1` (stereo not given), the cytotoxicity is reported as -26.1% (inactive). For `Cc1ccc(C(N)=O)cc1S(=O)(=O)Nc1cccc(C)c1C`, the cytotoxicity was 18.4% (inactive). In the case of `CCCOc1ccc(C(=O)NCCC(=O)NCCCC(=O)OCC)cc1`, the cytotoxicity is reported as 1.7% (inactive). In the case of `Cn1c(=O)cc(OCC(=O)N2CCCc3ccccc32)c2ccccc21`, the cytotoxicity is reported as -9.1% (inactive). With `O=S(=O)(c1cccc(Cl)c1Cl)N1CCCCC1` the cytotoxicity was -8.6% (inactive). With `COc1ccc(CNC(=O)c2csnn2)cc1` the cytotoxicity was -14.5% (inactive). For `C(=C\CSc1nnnn1-c1ccccc1)/CSc1nnnn1-c1ccccc1`, the cytotoxicity was -4.4% (inactive). In the case of `COc1cc(-c2cc(OC)c3c(C)oc(C)c3c(=O)c2)ccc1O`, the cytotoxicity is reported as 38% (inactive). With `O=C(Cc1cccs1)Nc1nc2ccccc2s1` the cytotoxicity was 0.1% (inactive). With `CCOC(=O)N1CCC2(CC1)C(C(=O)C13CC4CC(CC(C4)C1)C3)C2(C#N)C#N` (stereo not given) the cytotoxicity was -15.7% (inactive). With `Cc1cccc(C)c1NC(=O)c1cc(S(=O)(=O)N2CCOCC2)ccc1F` the cytotoxicity was -47.4% (inactive). For `COc1ccccc1CN1C(=O)CCC1(C)C(=O)NC1CCCCCC1` (stereo not given), the cytotoxicity was -12.9% (inactive). For `CCOC(=O)c1ccc(N=c2sc(C(=O)OC)cc(=O)n2C2CC2)cc1`, the cytotoxicity was 23.6% (inactive). With `CCOc1ccccc1OCCCCN1CCCC1` the cytotoxicity was 3% (inactive). In the case of `COc1cccc(-c2nnc(NC(=O)c3ccc(S(=O)(=O)N(CC(C)C)CC(C)C)cc3)o2)c1`, the cytotoxicity is reported as 51.2% (active). In the case of `Cc1cc2cc(CN(Cc3ccco3)C(=O)C3CCCCC3)c(=O)[nH]c2cc1C`, the cytotoxicity is reported as -2% (inactive). With `COc1ccc(-n2nnc3c(SCC(=O)NCC4CCCO4)ncnc32)cc1` (stereo not given) the cytotoxicity was -2.3% (inactive). With `Cc1cc(NC(=O)C2CCCN(S(=O)(=O)c3c(C)noc3C)C2)no1` (stereo not given) the cytotoxicity was 9.5% (inactive). In the case of `O=c1c2ccccc2nc(SCc2cc(F)cc3c2OCOC3)n1Cc1ccco1`, the cytotoxicity is reported as -2.2% (inactive). With `O=C(NC1CCCC1)c1sc(=S)n2c1[nH]c(=O)c1ccccc12` the cytotoxicity was 79.4% (active). In the case of `C=CCn1c(C)cc(C(=O)CSc2nnc(NCc3ccccc3)s2)c1C`, the cytotoxicity is reported as 52.9% (active). With `CCc1nc2ccc(C(=O)NCc3ccco3)cc2nc1CC` the cytotoxicity was 1.5% (inactive). For `O=C(O)c1cccc(S(=O)(=O)Nc2ccc3oc(=O)sc3c2)c1`, the cytotoxicity was 1.3% (inactive). In the case of `CC(C)C(OC(=O)c1cc2sccc2n1C)C(=O)NCC1CCCO1` (stereo not given), the cytotoxicity is reported as -19.4% (inactive). With `CCOC(=O)Cc1nnc2c(Nc3ccc(Cl)cc3)nc3nonc3n12` the cytotoxicity was 68.3% (active). For `Nc1ccc(-c2nc3ccccc3[nH]2)cc1`, the cytotoxicity was -5.6% (inactive). For `C=CCNC(=O)c1sc(=S)n(-c2ccc(C(=O)OCC)cc2)c1N`, the cytotoxicity was 2.1% (inactive). With `COc1cccc(Oc2cn[nH]c2-c2ccc(OC)cc2O)c1` the cytotoxicity was 72.7% (active). In the case of `CCN1CCN(C(C(=O)NC2CCCC2)c2ccc(Cl)cc2)CC1` (stereo not given), the cytotoxicity is reported as 9.1% (inactive). With `CCc1[nH]nc2c1C(c1cccc(OC(=O)N3CCOCC3)c1)C(C#N)=C(N)O2` (stereo not given) the cytotoxicity was -34.3% (inactive). For `COc1ccc(-n2c(Cc3cccn3C)nnc2SCC(=O)NC2CCCCC2)cc1`, the cytotoxicity was -11.2% (inactive). In the case of `O=c1[nH]c(CN2CCc3ccccc3C2)nc2ccccc12`, the cytotoxicity is reported as 3.3% (inactive). In the case of `Cc1ccc(N2C(=O)C(Cl)=C(Nc3c(C)n(C)n(-c4ccccc4)c3=O)C2=O)cc1`, the cytotoxicity is reported as -0.2% (inactive). With `CCOC(=O)c1ccc(-n2c(=O)[nH]c3ccccc3c2=O)cc1` the cytotoxicity was -12.3% (inactive). For `CC(C)(C)c1cc(CN2CCN(CCO)CC2)cc(C(C)(C)C)c1O`, the cytotoxicity was -9.7% (inactive). With `Cc1ccc(Nc2nc(N)nc(CN3CCN(c4ccccc4)CC3)n2)cc1Cl` the cytotoxicity was 72.1% (active). For `Cc1ccc(-c2noc(CCC(=O)NCCCN3CCN(c4cccc(Cl)c4)CC3)n2)cc1`, the cytotoxicity was -6.5% (inactive). With `CCN1CCN(C(=O)c2ccc3c(c2)N(Cc2ccc(F)cc2)C(=O)c2ccccc2S3=O)CC1` (stereo not given) the cytotoxicity was -1.9% (inactive). In the case of `COc1ccc(CCNC(=O)CSc2nnnn2-c2ccccc2OC)cc1OC`, the cytotoxicity is reported as 8% (inactive). With `CS(=O)(=O)N(CC(=O)NCCSCc1cccc(Cl)c1)c1ccc2c(c1)OCO2` the cytotoxicity was 0.9% (inactive). In the case of `O=C(O)C(CC(=O)N1CCOCC1)NCc1ccccc1` (stereo not given), the cytotoxicity is reported as 5.6% (inactive). In the case of `Cc1nc(SCC(=O)N2CCN(c3ccccc3)CC2)c2oc3ccccc3c2n1`, the cytotoxicity is reported as 48.5% (inactive). With `Cn1c(=O)[nH]c(=O)c2c1nc(N1CCN(c3cccc(Cl)c3)CC1)n2CCCc1ccccc1` the cytotoxicity was 5.2% (inactive). For `O=C(O)C1C2C=CC3(CN(Cc4ccncc4)C(=O)C13)O2` (stereo not given), the cytotoxicity was -13.4% (inactive). In the case of `COc1ccc(CN/C=C2\CCCCC2=O)cc1`, the cytotoxicity is reported as 5.7% (inactive). In the case of `CC(NC(=O)Cn1cnc2c1c(=O)n(C)c(=O)n2C)c1ccccc1` (stereo not given), the cytotoxicity is reported as -1.6% (inactive). In the case of `NC1(N)OC(CN2C(=O)c3ccccc3C2=O)CS1` (stereo not given), the cytotoxicity is reported as -15% (inactive). With `O=C(NC1CCCCC1)N1CCCCCC1` the cytotoxicity was -4% (inactive). With `COc1ccc(OC)c(NC(=O)c2cc(-c3ccc(C)cc3O)n[nH]2)c1` the cytotoxicity was -13.3% (inactive). For `CCOC(=O)Nc1ccc2c(c1)N(C(=O)CN1CCN(C)CC1)c1ccccc1S2`, the cytotoxicity was 5.2% (inactive). For `CN(c1ccc(C(=O)NCc2ccccc2)cc1)S(C)(=O)=O`, the cytotoxicity was -26.5% (inactive). With `O=C(NC1CCCCC1)c1sc(=S)n2c1[nH]c(=O)c1ccccc12` the cytotoxicity was 82.6% (active). With `COc1cccc(C2=CC(c3ccc(N(C)C)cc3)n3nnnc3N2)c1` (stereo not given) the cytotoxicity was -3% (inactive). For `Cn1c(C(=O)N2CCN(c3ccccc3F)CC2)cc2c(=O)n(C)c3ccccc3c21`, the cytotoxicity was 5.3% (inactive). In the case of `CCC(C)(C)n1nnnc1C(c1cc2ccc(C)cc2[nH]c1=O)N(Cc1cccnc1)Cc1ccco1` (stereo not given), the cytotoxicity is reported as 23.4% (inactive). For `COC(=O)c1ccc(CSc2nc(N)cc(N)n2)cc1`, the cytotoxicity was -4.4% (inactive). For `Cc1ccc(-c2nnc(SCc3ccccc3F)o2)cc1`, the cytotoxicity was 1.8% (inactive). With `COc1ccc(NC(=O)N(CCC(C)C)C(C)c2ccccn2)c(OC)c1` (stereo not given) the cytotoxicity was -1.9% (inactive). For `NC(=O)C(F)(F)C12OC3C4C5CC(C6C5C3C61)C42` (stereo not given), the cytotoxicity was -3.7% (inactive). With `Cc1[nH]nc2c1C1(CCN(Cc3ccccc3)CC1)C(C#N)=C(N)O2` the cytotoxicity was -9.5% (inactive). For `O=c1c(C=NCCCn2ccnc2)c(-c2ccccc2)[nH]n1-c1nc2ccccc2s1`, the cytotoxicity was 57.5% (active). With `COc1ccc(Cc2nc(-c3ccccc3)no2)cc1` the cytotoxicity was -1.1% (inactive). In the case of `Cc1c(NC(=O)C(C)OC(=O)CC2Sc3ccccc3NC2=O)c(=O)n(-c2ccccc2)n1C` (stereo not given), the cytotoxicity is reported as -14.3% (inactive). With `COc1cc(OC)nc(NC(=O)COC(=O)C2CCCCC2)n1` the cytotoxicity was 8.7% (inactive). In the case of `CCCCNc1ncnc2c1cnn2-c1ccc(Cl)cc1`, the cytotoxicity is reported as 72.3% (active). In the case of `CC(C)CSc1nc2c(c(=O)[nH]c(=O)n2C)n1CC(O)COc1cccc2ccccc12` (stereo not given), the cytotoxicity is reported as 68.7% (active).

Reference: PubChem BioAssay AID430 (Sanford-Burnham Center for Chemical Genomics, 2006)
